According to publication PMC7862700, “An all-to-all approach to the identification of sequence-specific readers for epigenetic DNA modifications on cytosine”:

Columns and labels:
Assay in all cases: DAPPL (digital affinity profiling via proximity ligation, sequencing); 10 mM Tris-HCl pH 7.5, 50 mM NaCl, 1 mM DTT, 4% glycerol, room temperature, 30 min; GST-TFs on glutathione beads, 16-mer random dsDNA library, 0.1% formaldehyde crosslink after washing; high values mean tight binding
[1] = biological target: T1, FLI1 (Homo sapiens, UniProt Q01543 1-452); details: protein: recombinant; tags: N-terminal GST; dsDNA, one strand shown
T1 sequence: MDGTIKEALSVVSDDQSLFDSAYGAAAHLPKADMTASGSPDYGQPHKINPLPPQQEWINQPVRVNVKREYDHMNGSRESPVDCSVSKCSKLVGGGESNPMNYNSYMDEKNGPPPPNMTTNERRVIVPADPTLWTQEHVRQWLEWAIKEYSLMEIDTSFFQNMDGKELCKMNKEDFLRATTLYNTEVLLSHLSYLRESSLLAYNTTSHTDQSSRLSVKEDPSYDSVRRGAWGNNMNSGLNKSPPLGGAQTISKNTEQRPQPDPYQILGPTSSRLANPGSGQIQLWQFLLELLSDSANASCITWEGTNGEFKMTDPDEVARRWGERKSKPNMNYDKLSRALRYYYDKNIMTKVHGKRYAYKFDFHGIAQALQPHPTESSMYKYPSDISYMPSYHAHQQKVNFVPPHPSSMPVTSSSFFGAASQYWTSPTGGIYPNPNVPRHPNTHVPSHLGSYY
Summary of the method: (§1)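 The binding signal reported is, for every hexamer, its read frequency for a factor over its read frequency for the tag-only sample. Reads came from pools of yeast-expressed, GST-fused human transcription factors on glutathione beads, barcoded with DNA and mixed with that sample, which were incubated with 200 nmole of a random double-stranded 16-mer DNA library in Tris/NaCl/DTT/glycerol buffer at room temperature for 30 min. After washing, the pools were crosslinked with 0.1% formaldehyde, proximity-ligated with BsaI/T4 ligase for 1 h at 37 °C, PCR-amplified and sequenced on an Illumina NextSeq500.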

[2] = biological target: T2, ELK1 (Homo sapiens, UniProt P19419 1-428); details: protein: recombinant; tags: N-terminal GST; dsDNA, one strand shown
T2 sequence: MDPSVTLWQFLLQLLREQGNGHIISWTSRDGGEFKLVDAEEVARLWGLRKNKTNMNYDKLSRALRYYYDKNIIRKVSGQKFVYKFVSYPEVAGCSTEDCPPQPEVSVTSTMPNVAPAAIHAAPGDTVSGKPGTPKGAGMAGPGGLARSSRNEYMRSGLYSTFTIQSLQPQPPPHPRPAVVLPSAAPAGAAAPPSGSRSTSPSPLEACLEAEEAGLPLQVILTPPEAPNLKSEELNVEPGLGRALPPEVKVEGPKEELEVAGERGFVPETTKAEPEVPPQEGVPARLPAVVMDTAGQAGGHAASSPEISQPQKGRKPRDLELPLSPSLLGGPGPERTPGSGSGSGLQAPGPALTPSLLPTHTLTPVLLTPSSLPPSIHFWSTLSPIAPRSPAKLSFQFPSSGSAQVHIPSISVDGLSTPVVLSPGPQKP
Summary of the method: as §1

[3] = biological target: T3, GABPA (Homo sapiens, UniProt Q06546 1-454); details: protein: recombinant; tags: N-terminal GST; dsDNA, one strand shown
T3 sequence: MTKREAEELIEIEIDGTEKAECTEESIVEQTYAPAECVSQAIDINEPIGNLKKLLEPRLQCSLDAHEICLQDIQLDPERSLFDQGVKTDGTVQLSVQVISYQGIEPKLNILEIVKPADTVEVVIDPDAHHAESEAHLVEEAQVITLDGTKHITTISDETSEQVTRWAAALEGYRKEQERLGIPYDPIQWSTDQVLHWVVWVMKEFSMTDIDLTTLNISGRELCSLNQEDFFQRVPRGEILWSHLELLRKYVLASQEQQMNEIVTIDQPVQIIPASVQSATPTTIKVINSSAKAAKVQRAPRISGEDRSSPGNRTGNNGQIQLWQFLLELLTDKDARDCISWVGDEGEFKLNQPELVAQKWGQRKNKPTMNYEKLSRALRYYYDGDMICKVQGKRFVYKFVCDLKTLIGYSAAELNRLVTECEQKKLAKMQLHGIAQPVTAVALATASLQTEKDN
Summary of the method: as §1

[4] = biological target: T4, ERG (Homo sapiens, UniProt P11308 1-479); details: protein: recombinant; tags: N-terminal GST; dsDNA, one strand shown
T4 sequence: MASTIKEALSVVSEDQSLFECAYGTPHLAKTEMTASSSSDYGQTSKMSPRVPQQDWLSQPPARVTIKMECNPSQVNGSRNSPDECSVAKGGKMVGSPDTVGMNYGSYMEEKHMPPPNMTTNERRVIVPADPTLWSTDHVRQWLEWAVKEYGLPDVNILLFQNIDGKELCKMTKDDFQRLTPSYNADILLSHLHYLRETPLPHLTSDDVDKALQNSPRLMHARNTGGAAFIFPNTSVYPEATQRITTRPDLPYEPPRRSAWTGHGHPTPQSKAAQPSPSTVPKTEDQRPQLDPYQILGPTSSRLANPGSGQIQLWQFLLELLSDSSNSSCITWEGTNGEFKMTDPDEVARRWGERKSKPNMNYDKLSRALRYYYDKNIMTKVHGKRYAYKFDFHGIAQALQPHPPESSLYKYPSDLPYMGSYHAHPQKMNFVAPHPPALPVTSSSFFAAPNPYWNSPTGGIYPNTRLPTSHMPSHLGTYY
Summary of the method: as §1

[5] = biological target: ELF1 (Homo sapiens, UniProt P32519 1-619); details: protein: recombinant; tags: N-terminal GST; dsDNA, one strand shown
Summary of the method: as §1

[6] = biological target: T5, EHF (Homo sapiens, UniProt Q9NZC4 1-300); details: protein: recombinant; tags: N-terminal GST; dsDNA, one strand shown
T5 sequence: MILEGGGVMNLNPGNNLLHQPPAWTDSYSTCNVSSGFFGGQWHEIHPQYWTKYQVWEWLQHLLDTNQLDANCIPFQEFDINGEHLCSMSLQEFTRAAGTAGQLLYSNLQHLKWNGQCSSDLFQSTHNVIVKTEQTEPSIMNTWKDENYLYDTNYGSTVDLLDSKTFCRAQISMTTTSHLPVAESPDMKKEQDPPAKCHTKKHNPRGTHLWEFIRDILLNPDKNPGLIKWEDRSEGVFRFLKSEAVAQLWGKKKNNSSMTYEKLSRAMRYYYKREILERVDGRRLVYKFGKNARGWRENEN
Summary of the method: as §1

[7] = biological target: SPIB (Homo sapiens, UniProt Q01892 1-262); details: protein: recombinant; tags: N-terminal GST; dsDNA, one strand shown
Summary of the method: as §1

[8] = biological target: T6, ELK3 (Homo sapiens, UniProt P41970 1-407); details: protein: recombinant; tags: N-terminal GST; dsDNA, one strand shown
T6 sequence: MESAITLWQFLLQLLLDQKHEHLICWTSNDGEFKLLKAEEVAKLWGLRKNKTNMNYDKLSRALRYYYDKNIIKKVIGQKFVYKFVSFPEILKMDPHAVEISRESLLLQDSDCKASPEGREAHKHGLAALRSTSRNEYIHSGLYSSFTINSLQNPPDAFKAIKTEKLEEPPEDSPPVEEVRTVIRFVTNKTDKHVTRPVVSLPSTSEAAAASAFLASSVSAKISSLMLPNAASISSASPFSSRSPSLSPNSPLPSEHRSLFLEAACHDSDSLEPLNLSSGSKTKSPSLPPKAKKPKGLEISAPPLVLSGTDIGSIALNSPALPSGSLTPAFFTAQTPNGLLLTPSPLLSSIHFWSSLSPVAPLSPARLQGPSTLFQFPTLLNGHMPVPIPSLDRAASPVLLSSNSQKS
Summary of the method: as §1

[9] = biological target: T7, FEV (Homo sapiens, UniProt Q99581 1-238); details: protein: recombinant; tags: N-terminal GST; dsDNA, one strand shown
T7 sequence: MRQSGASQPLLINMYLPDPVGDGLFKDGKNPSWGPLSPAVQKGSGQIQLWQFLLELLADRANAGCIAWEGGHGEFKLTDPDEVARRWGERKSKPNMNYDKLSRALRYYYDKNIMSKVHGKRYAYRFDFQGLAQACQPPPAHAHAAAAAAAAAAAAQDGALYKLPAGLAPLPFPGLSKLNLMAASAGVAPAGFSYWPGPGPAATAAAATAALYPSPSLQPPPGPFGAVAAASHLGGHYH
Summary of the method: as §1

[10] = biological target: ETV5 (Homo sapiens, UniProt P41161 1-510); details: protein: recombinant; tags: N-terminal GST; dsDNA, one strand shown
Summary of the method: as §1

[11] = biological target: HSF1 (Homo sapiens, UniProt Q00613 1-529); details: protein: recombinant; tags: N-terminal GST; chain copies: 3; dsDNA, one strand shown
Summary of the method: as §1

[12] = biological target: T8, SPIC (Homo sapiens, UniProt Q8N5J4 1-248); details: protein: recombinant; tags: N-terminal GST; dsDNA, one strand shown
T8 sequence: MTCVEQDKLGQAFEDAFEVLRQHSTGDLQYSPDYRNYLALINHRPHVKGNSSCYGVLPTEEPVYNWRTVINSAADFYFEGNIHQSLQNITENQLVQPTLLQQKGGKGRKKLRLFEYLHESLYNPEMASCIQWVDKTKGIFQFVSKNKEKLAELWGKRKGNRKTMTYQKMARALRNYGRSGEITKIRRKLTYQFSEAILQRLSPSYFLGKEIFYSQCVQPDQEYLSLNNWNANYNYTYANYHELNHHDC
Summary of the method: as §1

[13] = biological target: ELF4 (Homo sapiens, UniProt Q99607 1-663); details: protein: recombinant; tags: N-terminal GST; dsDNA, one strand shown
Summary of the method: as §1

[14] = biological target: T9, ELK4 (Homo sapiens, UniProt P28324-2 1-405); details: protein: recombinant; tags: N-terminal GST; dsDNA, one strand shown
T9 sequence: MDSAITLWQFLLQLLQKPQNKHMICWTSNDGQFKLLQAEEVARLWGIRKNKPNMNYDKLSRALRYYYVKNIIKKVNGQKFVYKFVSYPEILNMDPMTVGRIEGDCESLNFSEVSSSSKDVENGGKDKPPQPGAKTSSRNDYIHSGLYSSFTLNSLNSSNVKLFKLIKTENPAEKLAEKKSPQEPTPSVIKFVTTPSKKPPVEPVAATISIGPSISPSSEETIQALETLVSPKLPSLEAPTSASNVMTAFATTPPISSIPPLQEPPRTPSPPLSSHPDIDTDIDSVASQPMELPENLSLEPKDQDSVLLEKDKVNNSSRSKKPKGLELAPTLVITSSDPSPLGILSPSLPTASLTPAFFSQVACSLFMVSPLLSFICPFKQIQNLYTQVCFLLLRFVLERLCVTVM
Summary of the method: as §1

[15] = biological target: T10, ETV2 (Homo sapiens, UniProt O00321 1-342); details: protein: recombinant; tags: N-terminal GST; dsDNA, one strand shown
T10 sequence: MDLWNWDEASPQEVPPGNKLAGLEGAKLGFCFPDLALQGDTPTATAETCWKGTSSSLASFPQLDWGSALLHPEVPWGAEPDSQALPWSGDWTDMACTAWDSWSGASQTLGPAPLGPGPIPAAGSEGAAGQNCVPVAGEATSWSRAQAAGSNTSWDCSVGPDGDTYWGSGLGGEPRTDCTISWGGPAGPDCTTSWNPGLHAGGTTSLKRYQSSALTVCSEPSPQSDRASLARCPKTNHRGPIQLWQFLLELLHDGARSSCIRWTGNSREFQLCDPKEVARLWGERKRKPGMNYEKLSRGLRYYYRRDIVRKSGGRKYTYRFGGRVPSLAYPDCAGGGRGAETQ
Summary of the method: as §1

[16] = biological target: ETV1 (Homo sapiens, UniProt P50549 1-477); details: protein: recombinant; tags: N-terminal GST; dsDNA, one strand shown
Summary of the method: as §1

[17] = biological target: SPI1 (Homo sapiens, UniProt P17947 1-270); details: protein: recombinant; tags: N-terminal GST; dsDNA, one strand shown
Summary of the method: as §1

[18] = biological target: CRX (Homo sapiens, UniProt O43186 1-299); details: protein: recombinant; tags: N-terminal GST; dsDNA, one strand shown
Summary of the method: as §1

Chain of ELF4 (Q99607 whole entry): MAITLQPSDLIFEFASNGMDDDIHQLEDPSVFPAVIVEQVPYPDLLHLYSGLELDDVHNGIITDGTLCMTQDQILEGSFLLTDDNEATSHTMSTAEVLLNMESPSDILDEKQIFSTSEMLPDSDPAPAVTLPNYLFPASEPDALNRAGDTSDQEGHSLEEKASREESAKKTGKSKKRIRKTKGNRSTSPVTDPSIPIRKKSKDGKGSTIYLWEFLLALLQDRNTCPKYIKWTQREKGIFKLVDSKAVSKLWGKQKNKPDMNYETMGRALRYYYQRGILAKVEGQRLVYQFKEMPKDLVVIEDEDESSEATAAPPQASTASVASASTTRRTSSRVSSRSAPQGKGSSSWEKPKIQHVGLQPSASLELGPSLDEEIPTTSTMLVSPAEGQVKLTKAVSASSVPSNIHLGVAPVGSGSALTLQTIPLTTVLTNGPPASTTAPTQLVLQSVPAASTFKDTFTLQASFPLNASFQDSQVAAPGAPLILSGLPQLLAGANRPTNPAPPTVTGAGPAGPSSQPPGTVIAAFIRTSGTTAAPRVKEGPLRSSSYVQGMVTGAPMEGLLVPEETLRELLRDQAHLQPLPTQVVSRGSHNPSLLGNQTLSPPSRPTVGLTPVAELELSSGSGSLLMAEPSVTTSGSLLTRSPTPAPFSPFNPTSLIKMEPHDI
Chain of SPIB (Q01892 whole entry): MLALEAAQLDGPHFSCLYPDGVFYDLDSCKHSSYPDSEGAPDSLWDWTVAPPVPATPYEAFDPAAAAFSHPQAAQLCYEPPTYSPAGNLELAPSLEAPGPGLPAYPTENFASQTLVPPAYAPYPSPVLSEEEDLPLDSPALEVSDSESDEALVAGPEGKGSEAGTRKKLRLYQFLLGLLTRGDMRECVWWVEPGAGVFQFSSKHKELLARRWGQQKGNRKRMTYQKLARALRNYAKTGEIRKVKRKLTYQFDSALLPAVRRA
Chain of ETV1 (P50549 whole entry): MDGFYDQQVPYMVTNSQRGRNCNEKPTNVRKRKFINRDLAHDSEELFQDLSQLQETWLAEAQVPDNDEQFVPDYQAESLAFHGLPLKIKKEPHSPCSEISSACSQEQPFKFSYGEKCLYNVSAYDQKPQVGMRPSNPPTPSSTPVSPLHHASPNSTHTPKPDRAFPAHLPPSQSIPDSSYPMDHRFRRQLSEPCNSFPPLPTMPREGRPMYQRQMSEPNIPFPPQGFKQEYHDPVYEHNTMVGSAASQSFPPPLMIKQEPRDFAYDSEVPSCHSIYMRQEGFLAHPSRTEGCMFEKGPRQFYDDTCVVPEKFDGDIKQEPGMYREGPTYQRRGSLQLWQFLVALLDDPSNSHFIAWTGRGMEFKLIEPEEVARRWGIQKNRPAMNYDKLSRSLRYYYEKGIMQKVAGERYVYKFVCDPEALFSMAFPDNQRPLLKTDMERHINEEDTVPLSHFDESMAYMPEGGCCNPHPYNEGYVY
Chain of ELF1 (P32519 whole entry): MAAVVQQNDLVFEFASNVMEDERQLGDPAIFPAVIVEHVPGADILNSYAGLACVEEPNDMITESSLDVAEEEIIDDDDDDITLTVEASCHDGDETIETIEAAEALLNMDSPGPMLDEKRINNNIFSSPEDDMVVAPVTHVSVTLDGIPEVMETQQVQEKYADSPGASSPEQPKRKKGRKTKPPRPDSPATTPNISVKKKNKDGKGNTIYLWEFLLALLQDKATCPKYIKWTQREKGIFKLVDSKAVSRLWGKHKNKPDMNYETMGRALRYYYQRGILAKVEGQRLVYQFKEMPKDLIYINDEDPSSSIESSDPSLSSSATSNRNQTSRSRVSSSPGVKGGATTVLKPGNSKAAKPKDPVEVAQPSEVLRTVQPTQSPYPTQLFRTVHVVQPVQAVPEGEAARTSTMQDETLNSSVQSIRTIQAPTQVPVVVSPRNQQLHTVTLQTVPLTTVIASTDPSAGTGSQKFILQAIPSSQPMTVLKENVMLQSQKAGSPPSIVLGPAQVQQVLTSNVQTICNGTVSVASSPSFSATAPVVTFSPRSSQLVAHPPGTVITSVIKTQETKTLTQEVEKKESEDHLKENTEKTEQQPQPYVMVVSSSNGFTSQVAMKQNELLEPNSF
Chain of ETV5 (P41161 whole entry): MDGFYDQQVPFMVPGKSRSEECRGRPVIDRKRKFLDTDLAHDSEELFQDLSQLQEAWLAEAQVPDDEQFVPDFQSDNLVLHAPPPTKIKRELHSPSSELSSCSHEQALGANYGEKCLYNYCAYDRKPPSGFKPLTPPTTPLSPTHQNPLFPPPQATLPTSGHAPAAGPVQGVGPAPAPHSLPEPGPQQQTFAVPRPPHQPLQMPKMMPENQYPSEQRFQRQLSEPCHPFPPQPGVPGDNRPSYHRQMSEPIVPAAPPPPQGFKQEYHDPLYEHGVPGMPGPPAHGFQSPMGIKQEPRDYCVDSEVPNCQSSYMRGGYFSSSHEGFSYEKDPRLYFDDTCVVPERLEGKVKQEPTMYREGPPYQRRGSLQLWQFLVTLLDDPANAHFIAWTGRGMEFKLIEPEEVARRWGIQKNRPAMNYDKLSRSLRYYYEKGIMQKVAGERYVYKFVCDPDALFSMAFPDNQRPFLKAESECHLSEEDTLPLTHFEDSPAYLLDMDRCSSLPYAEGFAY
Chain of HSF1 (Q00613 whole entry): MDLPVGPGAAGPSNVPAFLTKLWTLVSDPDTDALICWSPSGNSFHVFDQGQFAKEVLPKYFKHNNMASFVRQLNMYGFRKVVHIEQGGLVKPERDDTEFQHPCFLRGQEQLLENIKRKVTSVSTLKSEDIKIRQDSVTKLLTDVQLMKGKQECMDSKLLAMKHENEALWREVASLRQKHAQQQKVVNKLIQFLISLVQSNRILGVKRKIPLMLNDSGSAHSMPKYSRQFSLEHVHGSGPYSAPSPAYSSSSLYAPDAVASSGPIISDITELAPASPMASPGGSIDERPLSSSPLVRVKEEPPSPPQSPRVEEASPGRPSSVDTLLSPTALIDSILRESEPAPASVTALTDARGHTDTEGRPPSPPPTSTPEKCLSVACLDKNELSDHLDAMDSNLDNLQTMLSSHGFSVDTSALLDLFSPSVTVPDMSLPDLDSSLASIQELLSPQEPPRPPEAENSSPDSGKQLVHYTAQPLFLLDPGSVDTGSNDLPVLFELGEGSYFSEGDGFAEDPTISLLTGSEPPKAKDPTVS
Chain of CRX (O43186 whole entry): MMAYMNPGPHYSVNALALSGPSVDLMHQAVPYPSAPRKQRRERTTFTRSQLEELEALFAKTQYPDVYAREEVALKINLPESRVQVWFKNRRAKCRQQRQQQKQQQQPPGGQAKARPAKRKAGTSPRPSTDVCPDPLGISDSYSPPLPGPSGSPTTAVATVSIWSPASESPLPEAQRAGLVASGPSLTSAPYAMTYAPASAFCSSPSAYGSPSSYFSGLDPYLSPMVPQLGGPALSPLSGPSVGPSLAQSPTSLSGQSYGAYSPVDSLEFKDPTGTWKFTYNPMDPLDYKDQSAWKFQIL

Sequence	binding signal [1]	binding signal [2]	binding signal [3]	binding signal [4]	binding signal [5]	binding signal [6]	binding signal [7]	binding signal [8]	binding signal [9]	binding signal [10]	binding signal [11]	binding signal [12]	binding signal [13]	binding signal [14]	binding signal [15]	binding signal [16]	binding signal [17]	binding signal [18]
CGACGA	1.19 fold enrichment (6-mer frequency, TF over GST control)	1.03 fold enrichment (6-mer frequency, TF over GST control)	1.11 fold enrichment (6-mer frequency, TF over GST control)	1.18 fold enrichment (6-mer frequency, TF over GST control)	1.09 fold enrichment (6-mer frequency, TF over GST control)	1.14 fold enrichment (6-mer frequency, TF over GST control)	1.2 fold enrichment (6-mer frequency, TF over GST control)	1.2 fold enrichment (6-mer frequency, TF over GST control)	1.1 fold enrichment (6-mer frequency, TF over GST control)	1.15 fold enrichment (6-mer frequency, TF over GST control)	1.16 fold enrichment (6-mer frequency, TF over GST control)	1.2 fold enrichment (6-mer frequency, TF over GST control)	1.17 fold enrichment (6-mer frequency, TF over GST control)	1.08 fold enrichment (6-mer frequency, TF over GST control)	1.01 fold enrichment (6-mer frequency, TF over GST control)	1.07 fold enrichment (6-mer frequency, TF over GST control)	–	–
TAAGCC	1.15 fold enrichment (6-mer frequency, TF over GST control)	1.12 fold enrichment (6-mer frequency, TF over GST control)	1.19 fold enrichment (6-mer frequency, TF over GST control)	1.13 fold enrichment (6-mer frequency, TF over GST control)	1.16 fold enrichment (6-mer frequency, TF over GST control)	1.08 fold enrichment (6-mer frequency, TF over GST control)	1.19 fold enrichment (6-mer frequency, TF over GST control)	1.06 fold enrichment (6-mer frequency, TF over GST control)	1.15 fold enrichment (6-mer frequency, TF over GST control)	1.12 fold enrichment (6-mer frequency, TF over GST control)	2.07 fold enrichment (6-mer frequency, TF over GST control)	1.15 fold enrichment (6-mer frequency, TF over GST control)	1.19 fold enrichment (6-mer frequency, TF over GST control)	1.15 fold enrichment (6-mer frequency, TF over GST control)	1.09 fold enrichment (6-mer frequency, TF over GST control)	1.14 fold enrichment (6-mer frequency, TF over GST control)	1.08 fold enrichment (6-mer frequency, TF over GST control)	3.55 fold enrichment (6-mer frequency, TF over GST control)
